Data: PubChem BioAssay AID1159580 (chemical genetic matrix, 2015)
Out of some 5,500 compounds screened, about 2,000 (36%) were called active. About 18% were inconclusive and are not listed. No stated cut-off is given here; in the data, active means normalized growth mostly below about 0.91 (no sharp cut-off); inconclusive means no clear call, values can overlap the other calls; inactive means mostly above about 0.92. The list shows a part of the results.

Experiment: chemical genetic growth profiling, strain panel (AID 1159580);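 further: tested at 20 µM; growth read once vehicle control cultures reached saturation at 30 °C; 1 = growth at the plate median or of vehicle wells; lower values mean less growth of the strain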
Details: S. cerevisiae deletion strains, growth OD
[1] = locus YAL040C, strain CLN3, active compounds read low
[2] = locus YCL061C, strain MRC1 (second series), active compounds read low
[3] = locus YDR363W, strain ESC2, active compounds read low
[4] = locus YER002W, strain NOP16, active compounds read low
[5] = locus YNL175C, strain NOP13, active compounds read low
[6] = locus YNL197C, strain WHI3, active compounds read low
[7] = locus YNL224C, strain SQS1, active compounds read low
[8] = locus YOR083W, strain WHI5 (second series), active compounds read low

Measured: normalized growth

Nc1nc(Nc2ccccc2)nc2c1ncn2[C@@H]1O[C@H](CO)[C@H](O)C1O (stereo partly drawn)
inactive: locus YAL013W, strain DEP1, active compounds read low 0.982 | [1] 1.05 | [2] 0.999 | locus YDR150W, strain NUM1, active compounds read low 0.999 | [3] 1.02 | [4] 1 | locus YMR263W, strain SAP30, active compounds read low 1 | locus YMR307W, strain GAS1, active compounds read low 1 | [5] 1.01 | [6] 1.01 | [7] 1.01 | [8] 1.02

N[C@H](C(=O)O)c1cc(O)cc(O)c1
inactive: [1] 0.975 | [2] 0.995 | [3] 0.949 | [4] 0.985 | [5] 1.02 | [6] 0.996 | [7] 1.01 | locus YNL322C, strain KRE1, active compounds read low 0.982 | [8] 0.999 | locus YPL055C, strain LGE1, active compounds read low 0.956 | locus YPL241C, strain CIN2, active compounds read low 0.991

C[C@H]1O[C@H](OC2[C@@H](O)[C@@H](O)C(O)[C@H](O)[C@H]2O)[C@@H](N)C[C@@H]1N=C(N)C(=O)O (stereo partly drawn)
inactive: locus YAL021C, strain ccr4, active compounds read low 0.989 | locus YAL026C, strain drs2, active compounds read low 0.995 | locus YAL030W, strain snc1, active compounds read low 1 | locus YBL061C, strain skt5, active compounds read low 0.996 | locus YBR009C, strain hhf1, active compounds read low 1.05 | locus YBR023C, strain chs3, active compounds read low 0.99 | locus YBR171W, strain sec66, active compounds read low 0.911 | locus YBR231C, strain swc5, active compounds read low 0.999 | locus YBR279W, strain paf1, active compounds read low 0.986 | locus YCL011C, strain gbp2, active compounds read low 0.979 | locus YCL016C, strain dcc1, active compounds read low 1 | locus YCL061C, strain MRC1, active compounds read low 0.999 | locus YCL069W, strain vba3, active compounds read low 1 | locus YCR088W, strain abp1, active compounds read low 0.983 | locus YDL005C, strain med2, active compounds read low 0.986 | locus YDL040C, strain nat1, active compounds read low 0.992 | locus YDR001C, strain nth1, active compounds read low 0.985 | locus YDR069C, strain doa4, active compounds read low 0.999 | locus YDR137W, strain rgp1, active compounds read low 0.937 | locus YDR159W, strain sac3, active compounds read low 0.993 | locus YDR195W, strain ref2 1.02 | locus YDR297W, strain sur2, active compounds read low 0.988 | locus YDR334W, strain swr1, active compounds read low 0.965 | locus YDR335W, strain msn5, active compounds read low 0.975 | locus YDR392W, strain spt3, active compounds read low 0.882 | locus YEL003W, strain gim4, active compounds read low 0.981 | locus YEL037C, strain rad23, active compounds read low 0.994 | locus YEL061C, strain CIN8 (second series), active compounds read low 0.993 | locus YER015W, strain faa2, active compounds read low 0.995 | locus YER016W, strain bim1, active compounds read low 0.991 | locus YER111C, strain swi4, active compounds read low 0.995 | locus YER155C, strain BEM2 (second series), active compounds read low 1.02 | locus YFR010W, strain ubp6, active compounds read low 0.979 | locus YGL167C, strain pmr1, active compounds read low 0.986 | locus YGL173C, strain kem1, active compounds read low 0.994 | locus YGL227W, strain vid30, active compounds read low 1 | locus YGL240W, strain doc1, active compounds read low 1.01 | locus YGL253W, strain hxk2, active compounds read low 0.994 | locus YHR013C, strain ard1, active compounds read low 0.947 | locus YHR027C, strain rpn1, active compounds read low 0.982 | locus YHR030C, strain SLT2, active compounds read low 0.951 | locus YHR079C, strain IRE1, active compounds read low 0.964 | locus YHR142W, strain chs7, active compounds read low 0.927 | locus YJL092W, strain hpr5, active compounds read low 0.974 | locus YJL095W, strain BCK1 (second series), active compounds read low 0.992 | locus YJL095W, strain BCK1, active compounds read low 0.969 | locus YJL115W, strain asf1, active compounds read low 0.974 | locus YJL129C, strain trk1, active compounds read low 0.921 | locus YJL154C, strain vps35, active compounds read low 0.995 | locus YJL164C, strain tpk1, active compounds read low 0.97 | locus YJL166W, strain qcr8, active compounds read low 0.99 | locus YJL187C, strain SWE1, active compounds read low 0.992 | locus YJR066W, strain TOR1, active compounds read low 0.928 | locus YKL160W, strain elf1, active compounds read low 0.957 | locus YKR026C, strain gcn3, active compounds read low 0.997 | locus YKR091W, strain srl3, active compounds read low 0.991 | locus YLL001W, strain dnm1, active compounds read low 0.986 | locus YLL026W, active compounds read low 0.989 | locus YLL041C, strain sdh2, active compounds read low 0.977 | locus YLR027C, strain aat2, active compounds read low 0.978 | locus YLR113W, strain HOG1, active compounds read low 0.983 | locus YLR221C, strain rsa3, active compounds read low 0.962 | locus YLR258W, strain gsy2, active compounds read low 1.01 | locus YLR262C, strain YPT6 (second series), active compounds read low 0.912 | locus YLR320W, strain mms22, active compounds read low 0.967 | locus YLR342W, strain FKS1, active compounds read low 0.993 | locus YLR357W, strain rsc2, active compounds read low 1.01 | locus YLR370C, strain arc18, active compounds read low 0.981 | locus YLR384C, strain iki3, active compounds read low 1 | locus YML120C, strain ndi1, active compounds read low 0.959 | locus YMR058W, strain fet3, active compounds read low 0.988 | locus YMR125W, strain sto1, active compounds read low 0.984 | locus YMR129W, active compounds read low 1 | locus YMR205C, strain PFK2, active compounds read low 1.04 | locus YMR231W, strain pep5, active compounds read low 1.01 | locus YNL071W, strain lat1, active compounds read low 0.963 | locus YNL183C, strain NPR1, active compounds read low 0.944 | locus YNL209W, strain ssb2, active compounds read low 0.989 | locus YNL248C, strain rpa49, active compounds read low 0.933 | locus YNL322C, strain KRE1 (second series), active compounds read low 0.983 | locus YNR049C, strain mso1, active compounds read low 0.986 | locus YOR001W, strain rrp6, active compounds read low 0.923 | locus YOR070C, strain gyp1, active compounds read low 0.987 | locus YOR080W, strain dia2, active compounds read low 0.984 | locus YOR083W, strain WHI5, active compounds read low 0.934 | locus YOR106W, strain vam3, active compounds read low 0.94 | locus YOR231W, strain MKK1, active compounds read low 0.97 | locus YOR265W, strain rbl2, active compounds read low 0.989 | locus YOR270C, strain vph1, active compounds read low 0.924 | locus YOR290C, strain snf2, active compounds read low 0.927 | locus YPL051W, strain arl3, active compounds read low 0.964 | locus YPL078C, strain atp4, active compounds read low 0.951 | locus YPL106C, strain sse1, active compounds read low 0.971 | locus YPL240C, strain hsp82, active compounds read low 0.97 | locus YPL256C, strain CLN2, active compounds read low 0.98
